# Results filed as inconclusive are left out. Values without a mark were called inactive. Calls follow the shape of the dose curve; as a rule, active = well fitted activation curve with a large enough effect in the signal ratio in the repeat runs (not every such curve was filed as active); inconclusive = weak or mixed curves; inactive = flat fitted curve, though single readings scatter; the % refers to the signal ratio.
# Assay: qHTS assay to identify small molecule agonists of H2AX (AID 1224845)
# Conditions: CHO-K1 phospho-H2AX Ser139 HTRF, 3 h; series mostly up to 154 µM; activation (H2AX phosphorylation): at the top concentration
# Text: National Center for Advancing Translational Sciences [NCATS]
# NIH Chemical Genomics Center [NCGC]
# U.S. Environmental Protection Agency [EPA]
# National Institutes of Environmental Health Sciences [NIEHS]
# National Toxicology Program [NTP]
# U.S. Food and Drug Administration [FDA]
# HTRF phospho-H2AX (Ser139) assay (Cisbio Bioassays, US) enables the quantitative detection of the histone variant H2AX when phosphorylated on serine 139. When double-stranded DNA breaks, either by ionizing radiation or endogenous physiological processes, H2AX becomes phosphorylated at Ser139. This phospho-Ser139 serves as a sensitive biomarker for the detection of such breaks, localizing the site of DNA repair. So, HTRF phospho-H2AX Ser139 is a pertinent assay to study genome stability, the cell cycle, DNA repair, and it serves as a biomarker for cancer, and to understand aging. Wild type CHO-K1 cells were used to identify the inducers of Phospho-H2AX Ser 139 from the Tox21 10K compound collections.
# Tox21 Assay Protocol Summary:
# The CHO-K1 cells suspended in culture medium containing 10% FBS were dispensed at 1000 cells/ 3 ul/well in 1536-well white wall/solid bottom plates (Greiner Bio-One North America, NC) using a Multidrop Combi (Thermo Fisher Scientific Inc., Waltham, MA). After the assay plates were incubated at 37C overnight, 23 nl of compounds at 15 concentrations (from 5-48 columns) or positive control (from 1 to 4 columns) were transferred to the assay plates using a Pintool station (Wako, San Diego, CA) into each well resulting in a final DMSO concentration of 0.76%. After 3hr incubation at 37C, 1 uL/well Supplemented Lysis buffer (diluted 100 fold blocking reagent in lysis buffer) (HTRF Phospho-H2A.X (S139) Assay kit from Cisbio US Inc., Bedford, MA) was added using a Flying Reagent Dispenser (FRD) (Aurora Discovery, CA). After 10sec spin at 1000 rpm in a plate centrifuge, the assay plates were incubated at room temperature for 30 min. Then followed by the addition of 1 uL/well detection buffer (containing a mixture of two antibodies, one labeled with cryptate, Anti pH2AX (S139)-K and another labeled with d2, Anti H2AX-d2) using FRD. After incubation at room temperature for 24 hr, the time resolved fluorescence at excitation 320 nm and emissions at 665 nm and 620 nm was measured using an Envision plate reader (PerkinElmer, Waltham, MA).
# % is scaled to controls: 0 for no effect and ±100 for the full control effect.
row,SMILES,activation (H2AX phosphorylation)
1,O=C(O)CCC(=O)Nc1ccc(S(=O)(=O)Nc2nccs2)cc1,-3.56% [at 70.9 µM]
2,COc1cc(NS(=O)(=O)c2ccc(N)cc2)ncn1,-3.8% [at 70.9 µM]
3,C/C(Cl)=C/CCl,-1.94%
4,C/C=C(\C)C(=O)OC/C=C(\C)CCC=C(C)C,5.1%
5,CC(C)(O)c1ccc(C(C)(C)O)cc1,1.76%
6,CCO/C=C1\N=C(c2ccccc2)OC1=O,-0.157%
7,c1cc2ccc3ccc4ccc5cccc6c(c1)c2c3c4c56,-2.49% [at 5.45 µM]
8,COC(=O)c1ccc(C(=O)O)cc1,-0.12%
9,Cc1ccc(NC(N)=O)cc1,-4.16%
10,CCCC[O][Al]([O]CCCC)[O]CCCC,0.212%
11,CC(=O)c1ccc(O)c(C(N)=O)c1,1.35% [at 70.9 µM]
12,C/C=C/C(=O)CCCC,1.05%
13,C=CCON/C(CCC)=C1\C(=O)CC(C)(C)C(C(=O)OC)=C1O,-0.896%
14,CCCCOCCCC,-0.143%
15,CC1=C(O)C(=O)CO1,4.57%
16,CC/C=C/CCCCCCCCCCOC(C)=O,-1.57%
17,CC(C)(C)C(=O)CCc1ccc(Cl)cc1,1.45%
18,CNC(C)=O,-4.37%
19,Cc1ccc2ccccc2n1,1.3%
20,CC[C@@]1(c2ccccc2)NC(=O)N(C)C1=O,-3.51% [at 70.9 µM]

row,SMILES,activation (H2AX phosphorylation)
1,COc1cnc(NS(=O)(=O)c2ccc(N)cc2)nc1,-3.1% [at 70.9 µM]
2,C[n+]1ccccc1/C=N/O,-0.141% [at 70.9 µM]
3,CO/N=C(\C(=O)O)c1csc(NC(=O)CCl)n1,-0.83% [at 70.9 µM]
4,N=C(N)N,-2.25% [at 70.9 µM]
5,CCOC(=O)CC,-0.617%
6,O=C1c2ccccc2C(=O)N1CO,-1.77%
7,COc1cc(S(N)(=O)=O)cc(C(=O)O)c1OC,-0.445% [at 70.9 µM]
8,CCCCCCCCCCCC(C)=O,-0.828%
9,CC(=O)OC/C=C(/C)CCC=C(C)C,-0.175%
10,Nc1ccc(C(=O)NCC(=O)O)cc1,-3.31% [at 70.9 µM]
11,Cc1ccc2cccnc2c1,-1.63%
12,COC(=O)c1c(C)cc(O)c(C)c1O,-1.3%
13,CC(=O)c1c(C)cc(C(C)(C)C)cc1C,2.1%
14,CCCC(C)C(O)CC (stereo not given),-2.66%
15,Cc1ccc(S(=O)(=O)NC(=O)NN2CC3CCCC3C2)cc1 (stereo not given),-2.68% [at 70.9 µM]
16,CCN(CC)CC,2.88%
17,N#Cc1ccccc1C#N,0.197%
18,CCCCCC(=O)CC,7.9%
19,CCCCCCCC(=O)N(C)C,0.421%
20,CCC(C)(C)C,2.68%

# Source: PubChem BioAssay (Tox21)
